Test results published in PubChem BioAssay (EPA / NIEHS).
Records with an inconclusive call do not appear. The source made the active and inactive calls. The calls were made as follows, unless noted: active = hit-call score of the fitted dose curve at least 0.9, where 1 is the maximum; inconclusive = response in the unintended direction; inactive = score below 0.9.

Tests used:
[1] = target: PGR (gene 5241) (UniProt P06401); test: TOX21_PR_BLA_Followup_Agonist_ratio: Tox21 HEK293 Progesterone Receptor (PR) Agonism Beta-lactamase Follow-Up Assay, Ratio (AID 2283933)
Method in brief: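 Beta-lactamase reporter readout: ratio of cleaved (ch2) to uncleaved (ch1) substrate after 2 h room-temperature loading, following 16 h compound exposure at 37C. Cells were PR-UAS-bla HEK293T in 2% charcoal-stripped FBS medium. Viability was multiplexed by CellTiter-Glo.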

[2] = target: PGR (gene 5241) (UniProt P06401); test: TOX21_PR_BLA_Followup_Antagonist_ratio: Tox21 HEK293 Progesterone Receptor (PR) Antagonism Beta-lactamase Follow-Up Assay, Ratio (AID 2283934);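 also: PR-UAS-bla HEK293T cells stimulated with 1 nM R5020 agonist for 16 hr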
Method in brief: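 Readout is the blue/green (ch2/ch1) substrate cleavage ratio after 2 hours at room temperature, following 16 hr co-treatment of PR-bla HEK293T cells with compound and 1nM promegestone. Multiplexed CellTiter-Glo viability flags cytotoxicity; DMSO baseline.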

[3] = TOX21_PR_BLA_Followup_Agonist_viability: Viability Assessment in the Tox21 HEK293 Progesterone Receptor (PR) Agonism Beta-lactamase Follow-Up Assay (AID 2283935);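 also: signal loss means lower viability so actives are cytotoxic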
Method in brief: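 Run multiplexed with the beta-lactamase FRET read, this endpoint measures ATP by CellTiter-Glo luminescence (30 min, room temperature). PR-UAS-bla HEK293T cells received compound 6 hr after plating and were then incubated 16 hr at 37C in 2% stripped serum.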

[4] = TOX21_PR_BLA_Followup_Antagonist_viability: Viability Assessment in the Tox21 HEK293 Progesterone Receptor (PR) Antagonism Beta-lactamase Follow-Up Assay (AID 2283936);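 also: cells exposed to compound with R5020 agonist for 16 h; hits lower the luminescence signal meaning cytotoxicity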
Method in brief: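 PR-UAS-bla HEK293T cells in medium with 2% charcoal-stripped FBS were treated with compounds plus R5020 for 16 hr at 37C. After the beta-lactamase read, CellTiter-Glo was added to the same wells and luminescence read after 30 min at room temperature.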

[5] = target: PGR (gene 5241) (UniProt P06401); test: TOX21_PR_LUC_Followup_Agonist: Tox21 HEK293 Progesterone Receptor (PR) Agonism Luciferase Follow-Up Assay (AID 2283937; active = hit-call score of the fitted dose curve at least 0.9, where 1 is the maximum; inactive = score below 0.9)
Method in brief: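 Agonism scored as luciferase induction over DMSO, read by ONE-Glo after 30 min at RT. Compounds were incubated 16 h at 37C on HEK293-PR-A-luc cells (3,000/well, pre-plated 5 h) previously grown 5 days in charcoal-stripped serum.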

[6] = target: PGR (gene 5241) (UniProt P06401); test: TOX21_PR_LUC_Followup_Antagonist: Tox21 HEK293 Progesterone Receptor (PR) Antagonism Luciferase Follow-Up Assay (AID 2283938);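 also: curve fitted upward as signal gain over DMSO baseline despite antagonist label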
Method in brief: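 HEK293-PR-A-luc cells, 3,000/well, preincubated 5 h at 37C before compound addition in DMSO; 16 h compound exposure at 37C. ONE-Glo luciferase luminescence read after 30 min at room temperature, fitted relative to DMSO baseline.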

[7] = TOX21_p53_BLA_p5_viability: Viability Assessment in the Tox21 HCT-116 p53 Agonism Beta-lactamase Assay, Phase 5 (AID 2283600)
Method in brief: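 Decreased CellTiter-Glo luminescence denotes lost viability. Exposure: 16 h at 37C, 5% CO2, with compounds from DMSO stocks diluted 217-fold in wells of 4000 cells.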

[8] = target: Cellular tumor antigen p53 (Homo sapiens) (UniProt P04637); test: TOX21_p53_BLA_p4_ratio: Tox21 HCT-116 p53 Agonism Beta-lactamase Assay, Ratio, Phase 4 (AID 2283601)
Method in brief: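 HCT-116 p53 beta-lactamase reporter cells (4000/well) preincubated 5 h, then compound (217-fold dilution of DMSO stock) for 16 h at 37C. CCF4-AM substrate added 2 h at room temperature; 460/530 nm emission ratio fitted upward versus DMSO.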

[9] = target: Luciferin 4-monooxygenase (Photinus pyralis) (UniProt P08659); test: CCTE_Simmons_QuantiLum_inhib_2: CCTE's Firefly Luciferase Inhibition Assay, Simmons Lab (AID 2283767)
Method in brief: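 Eight test concentrations, 5 nM up to 87.5 uM final, preincubated 30min at 37C in the dark with purified luciferase (0.5% DMSO final). Detection reagent (150uM D-luciferin, 147uM dATP, 75uM CoA, pH 7.8) injected per well before kinetic luminescence read; three replicates.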

[10] = CEETOX_H295R_MTT_cell_viability: Viability Assessment in the CeeTox HT-H295R MTT Assay (AID 2283718; active = hit-call score of the fitted dose curve at least 0.9, where 1 is the maximum; inactive = score below 0.9)
Method in brief: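 Human H295R adrenal cells, prestimulated 48 h with 10 uM forskolin, were exposed 48 h to chemicals in 0.1% DMSO. Viability was measured in the same wells by MTT (0.5 mg/ml, 4 h, 37 C), absorbance 570/650 nm, as percent of controls.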

[11] = CEETOX_H295R_11DCORT_noMTC: CeeTox H295R High-throughput Steroidogenesis Assay for 11-Deoxycortisol (11DCORT), maximum tolerated concentration (MTC) filtered results only (AID 2283911; active = hit-call score of the fitted dose curve at least 0.9, where 1 is the maximum; inactive = score below 0.9); details: actives raise or lower the signal
Method in brief: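 H295R cells were prestimulated 48 h with 10 uM forskolin, then exposed 48 h to chemical (0.1% DMSO final). 11-Deoxycortisol in the medium was measured by MTBE extraction and HPLC-MS/MS, with bidirectional fitting versus DMSO and no MTC filtering of concentrations.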

[12] = CEETOX_H295R_OHPREG_noMTC: CeeTox H295R High-throughput Steroidogenesis Assay for OH-Pregnenolone (OHPREG), maximum tolerated concentration (MTC) filtered results only (AID 2283912; active = hit-call score of the fitted dose curve at least 0.9, where 1 is the maximum; inactive = score below 0.9); details: actives raise or lower the signal
Method in brief: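 H295R; 10 uM forskolin 48 h pre-stim; test cpd in DMSO (0.1% final) 48 h; media MTBE-extracted, HPLC-MS/MS for OH-pregnenolone; bidirectional fit vs DMSO; no MTC (MTT) filtering.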

[13] = CEETOX_H295R_OHPROG_noMTC: CeeTox H295R High-throughput Steroidogenesis Assay for OH-Progesterone (OHPROG), maximum tolerated concentration (MTC) filtered results only (AID 2283914; active = hit-call score of the fitted dose curve at least 0.9, where 1 is the maximum; inactive = score below 0.9); details: actives raise or lower the signal
Method in brief: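 Medium hormone measured by reverse-phase C18 HPLC with positive electrospray MS/MS after MTBE liquid-liquid extraction. Cells had 48 h forskolin (10 uM) prestimulation, then 48 h chemical dosing. Gain or loss of signal fitted relative to DMSO baseline.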

[14] = CEETOX_H295R_ANDR_noMTC: CeeTox H295R High-throughput Steroidogenesis Assay for Androstenedione (ANDR), maximum tolerated concentration (MTC) filtered results only (AID 2283915; active = hit-call score of the fitted dose curve at least 0.9, where 1 is the maximum; inactive = score below 0.9); details: actives raise or lower the signal
Method in brief: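 Androstenedione secreted into medium was measured by LC-MS/MS after MTBE extraction. Human adrenal H295R cells received 10 uM forskolin for 48 h before 48 h chemical exposure (0.1% DMSO). Gain or loss fitted against DMSO, including concentrations above the MTT-derived MTC.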

[15] = CEETOX_H295R_CORTISOL_noMTC: CeeTox H295R High-throughput Steroidogenesis Assay for Cortisol, maximum tolerated concentration (MTC) filtered results only (AID 2283916; active = hit-call score of the fitted dose curve at least 0.9, where 1 is the maximum; inactive = score below 0.9); details: actives raise or lower the signal
Method in brief: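 H295R human adrenal cells prestimulated 48 h with 10 uM forskolin, then exposed 48 h to chemical in 0.1% DMSO; cortisol in medium quantified by HPLC-MS/MS; bidirectional fit vs DMSO baseline, concentrations not MTT-filtered for MTC.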

[16] = CEETOX_H295R_CORTIC_noMTC: CeeTox H295R High-throughput Steroidogenesis Assay for Corticosterone (CORTIC), maximum tolerated concentration (MTC) filtered results only (AID 2283917; active = hit-call score of the fitted dose curve at least 0.9, where 1 is the maximum; inactive = score below 0.9); details: actives raise or lower the signal
Method in brief: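 Corticosterone secreted into the medium was measured by reverse-phase C18 HPLC with tandem MS after MTBE extraction. Cells (H295R) had 48 h forskolin (10 uM) stimulation before 48 h chemical exposure; gain or loss of signal was fitted relative to DMSO.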

[17] = CEETOX_H295R_DOC_noMTC: CeeTox H295R High-throughput Steroidogenesis Assay for DOC, maximum tolerated concentration (MTC) filtered results only (AID 2283918; active = hit-call score of the fitted dose curve at least 0.9, where 1 is the maximum; inactive = score below 0.9); details: actives raise or lower the signal
Method in brief: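 H295R cells prestimulated 48 h with 10 uM forskolin, then exposed 48 h to chemical in 0.1% DMSO. 11-Deoxycorticosterone in medium measured by MTBE extraction and HPLC-MS/MS; bidirectional fit vs DMSO, no MTC filter.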

[18] = CEETOX_H295R_ESTRADIOL_noMTC: CeeTox H295R High-throughput Steroidogenesis Assay for Estradiol, maximum tolerated concentration (MTC) filtered results only (AID 2283919; active = hit-call score of the fitted dose curve at least 0.9, where 1 is the maximum; inactive = score below 0.9); details: actives raise or lower the signal
Method in brief: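 Readout: dansyl-derivatized estradiol quantified by LC-MS/MS in medium from H295R cells dosed 48 h (0.1% DMSO) following 48 h forskolin (10 uM) prestimulation. Gain or loss of signal fitted against DMSO; no MTC filtering applied.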

[19] = CEETOX_H295R_PROG_noMTC: CeeTox H295R High-throughput Steroidogenesis Assay for Progesterone (PROG), maximum tolerated concentration (MTC) filtered results only (AID 2283920; active = hit-call score of the fitted dose curve at least 0.9, where 1 is the maximum; inactive = score below 0.9); details: actives raise or lower the signal
Method in brief: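 Readout: medium progesterone by MTBE extraction, reverse-phase C18 HPLC, ESI-positive MS/MS. Human H295R cells, 10 uM forskolin pretreatment 48 h, chemical 48 h in 0.1% DMSO. Gain or loss fitted against DMSO baseline.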

[20] = CEETOX_H295R_ESTRONE_noMTC: CeeTox H295R High-throughput Steroidogenesis Assay for Estrone, maximum tolerated concentration (MTC) filtered results only (AID 2283921; active = hit-call score of the fitted dose curve at least 0.9, where 1 is the maximum; inactive = score below 0.9); details: actives raise or lower the signal
Method in brief: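 Estrone in spent medium, quantified by tandem MS following dansyl chloride derivatization, after 48 h chemical exposure (0.1% DMSO) of forskolin-prestimulated (10 uM, 48 h) H295R cells; concentrations not MTC-filtered, bidirectional fit against DMSO.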

[21] = CEETOX_H295R_TESTO_noMTC: CeeTox H295R High-throughput Steroidogenesis Assay for Testosterone (TESTO), maximum tolerated concentration (MTC) filtered results only (AID 2283924; active = hit-call score of the fitted dose curve at least 0.9, where 1 is the maximum; inactive = score below 0.9); details: actives raise or lower the signal
Method in brief: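 Medium testosterone, measured by HPLC-MS/MS after liquid-liquid extraction, was fitted in both directions relative to DMSO without MTC filtering. Adrenal H295R cells received 48 h chemical exposure (0.1% DMSO final) after 48 h forskolin (10 uM) prestimulation; viability by MTT.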

[22] = target: Thyroid hormone receptor alpha (Rattus norvegicus) + Thyroid hormone receptor beta (Rattus norvegicus) (UniProt P18113+P63059); test: TOX21_TR_LUC_GH3_Antagonist_Followup: Tox21 GH3 Thyroid Hormone Receptor Antagonism Luciferase Follow-Up Assay (AID 2283942)
Method in brief: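 Luminescence read-out (ONE-Glo, 30 min at room temperature) in GH3 reporter cells challenged with 1.0 nM T3 final. Compounds ran at 92 uM to 5nM over 15 concentrations for 24 h; DMSO served as negative control and baseline.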

[23] = target: THRA (gene 7067) (UniProt P10827); test: TOX21_TRA_COA_Antagonist_Followup_ratio: Tox21 Thyroid Hormone Receptor alpha Antagonism through Coactivator Recruitment Follow-Up Assay, Ratio (AID 2283953)
Method in brief: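 GST-TRα LBD 2.5 nM, BSA 0.10%, + cpd; then FITC-SRC-2 peptide 200 nM + Tb-anti-GST Ab 2 nM. TR-FRET ratio 520/495 nm. Norm: DMSO = 0%, T3 = 100%.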

[24] = target: THRB (gene 7068) (UniProt P10828); test: TOX21_TRB_BLA_Antagonist_Followup_ratio: Tox21 Thyroid Hormone Receptor beta Antagonism Beta-lactamase (BLA) Follow-Up Assay, Ratio (AID 2283958)
Method in brief: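 Beta-lactamase reporter ratio (460/530 nm, CCF4-AM substrate, 2 h room temperature) was read in TRb-bla HEK293T cells after 18 h compound treatment (11 concentrations, triplicate) at 37C in 2% charcoal-stripped FBS medium. Loss of signal fitted against DMSO.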

[25] = TOX21_TRB_BLA_Antagonist_Followup_viability: Viability Assessment in the Tox21 Thyroid Hormone Receptor beta Antagonism Beta-lactamase (BLA) Follow-Up Assay (AID 2283961)
Method in brief: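 HEK293T cells with GAL4-human TRβ LBD and UAS-bla reporter, 3,000 cells/well in 2% charcoal-stripped FBS medium; 11-point concentrations in triplicate, 18 h at 37C. Viability from ATP by CellTiter-Glo luminescence, 30 min RT, same plates.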

[26] = target: Retinoic acid receptor RXR-alpha (Homo sapiens) (UniProt P19793); test: TOX21_TR_RXR_BLA_Antagonist_Followup_ratio: Tox21 Thyroid Hormone Receptor beta Retinoid X Receptor alpha (RXRa) Antagonism Beta-lactamase (BLA) Follow-Up Assay, Ratio (AID 2283972)
Method in brief: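 RXRa-UAS-bla HEK293T cells, 2,500/well in phenol red-free DMEM with 2% charcoal-stripped FBS, 5 h attachment, then compounds (11 concentrations, triplicate) for 16 h at 37C; FRET-B/GCCF4-AM substrate 2 h RT; 460:530 nm ratio, loss of signal vs DMSO.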

[27] = TOX21_TR_RXR_BLA_Antagonist_Followup_viability: Viability Assessment in the Tox21 Thyroid Hormone Receptor beta Retinoid X Receptor alpha (RXRa) Antagonism Beta-lactamase (BLA) Follow-Up Assay (AID 2283979)
Method in brief: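 RXRa-bla HEK293T cells (2,500/well, phenol red-free DMEM, 2% charcoal-stripped FBS) were attached 5 h, then exposed to compounds at 11 concentrations in triplicate for 16 h at 37C. Viability measured by CellTiter-Glo ATP luminescence, bidirectional fitting versus DMSO.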

Measured: AC50

Chain of PGR (gene 5241) (P06401 whole entry, looked up): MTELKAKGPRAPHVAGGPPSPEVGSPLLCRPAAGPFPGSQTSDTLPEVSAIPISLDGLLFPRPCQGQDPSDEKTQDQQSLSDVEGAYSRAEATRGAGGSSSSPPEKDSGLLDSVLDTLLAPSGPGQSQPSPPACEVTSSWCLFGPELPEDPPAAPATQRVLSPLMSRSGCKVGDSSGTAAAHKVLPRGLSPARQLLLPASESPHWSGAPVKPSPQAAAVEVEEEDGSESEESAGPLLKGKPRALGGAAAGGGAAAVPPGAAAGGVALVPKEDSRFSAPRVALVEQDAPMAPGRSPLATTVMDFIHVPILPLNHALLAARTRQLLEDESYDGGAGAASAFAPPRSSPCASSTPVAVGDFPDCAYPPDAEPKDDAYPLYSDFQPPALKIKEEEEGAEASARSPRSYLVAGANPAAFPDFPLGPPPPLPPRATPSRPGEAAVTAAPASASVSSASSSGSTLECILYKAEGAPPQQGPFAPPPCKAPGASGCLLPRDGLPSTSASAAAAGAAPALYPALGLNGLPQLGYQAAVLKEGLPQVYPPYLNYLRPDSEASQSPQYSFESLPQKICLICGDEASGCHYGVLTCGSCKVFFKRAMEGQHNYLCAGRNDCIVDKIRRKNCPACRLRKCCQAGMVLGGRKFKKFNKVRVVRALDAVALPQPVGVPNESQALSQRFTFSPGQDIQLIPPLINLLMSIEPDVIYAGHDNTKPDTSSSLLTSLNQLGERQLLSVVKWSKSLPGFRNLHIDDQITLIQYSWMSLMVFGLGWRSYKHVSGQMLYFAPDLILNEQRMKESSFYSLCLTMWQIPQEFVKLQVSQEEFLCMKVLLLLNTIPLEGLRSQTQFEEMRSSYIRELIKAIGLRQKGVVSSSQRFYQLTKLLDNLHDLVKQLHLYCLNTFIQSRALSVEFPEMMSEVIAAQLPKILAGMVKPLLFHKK
Chain of Cellular tumor antigen p53 (Homo sapiens) (P04637 whole entry, looked up): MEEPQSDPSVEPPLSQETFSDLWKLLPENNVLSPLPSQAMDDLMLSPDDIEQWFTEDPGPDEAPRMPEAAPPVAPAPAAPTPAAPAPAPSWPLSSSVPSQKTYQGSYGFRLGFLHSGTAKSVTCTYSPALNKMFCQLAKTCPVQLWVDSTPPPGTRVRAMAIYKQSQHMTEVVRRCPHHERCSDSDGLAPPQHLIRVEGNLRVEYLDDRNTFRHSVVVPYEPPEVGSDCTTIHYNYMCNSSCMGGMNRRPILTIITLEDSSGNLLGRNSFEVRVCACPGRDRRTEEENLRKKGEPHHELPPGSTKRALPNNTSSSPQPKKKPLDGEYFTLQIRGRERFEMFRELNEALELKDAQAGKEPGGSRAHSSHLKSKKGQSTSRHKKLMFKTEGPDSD
Chain of Luciferin 4-monooxygenase (Photinus pyralis) (P08659 whole entry, looked up): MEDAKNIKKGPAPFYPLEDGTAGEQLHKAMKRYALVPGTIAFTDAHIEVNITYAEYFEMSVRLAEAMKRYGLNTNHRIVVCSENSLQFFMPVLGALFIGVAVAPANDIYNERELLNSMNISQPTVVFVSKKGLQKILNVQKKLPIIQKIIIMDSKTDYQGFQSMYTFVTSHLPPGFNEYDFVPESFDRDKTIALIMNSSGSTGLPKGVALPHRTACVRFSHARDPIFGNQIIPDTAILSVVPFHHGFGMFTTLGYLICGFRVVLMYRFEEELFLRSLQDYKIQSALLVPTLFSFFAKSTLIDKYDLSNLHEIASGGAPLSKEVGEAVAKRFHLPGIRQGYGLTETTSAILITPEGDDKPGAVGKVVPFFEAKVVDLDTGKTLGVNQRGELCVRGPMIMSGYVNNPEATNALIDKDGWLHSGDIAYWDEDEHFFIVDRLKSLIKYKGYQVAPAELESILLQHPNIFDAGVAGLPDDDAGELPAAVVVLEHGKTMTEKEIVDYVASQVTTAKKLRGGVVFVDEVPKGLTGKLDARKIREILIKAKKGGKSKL
Chain of THRB (gene 7068) (P10828 whole entry, looked up): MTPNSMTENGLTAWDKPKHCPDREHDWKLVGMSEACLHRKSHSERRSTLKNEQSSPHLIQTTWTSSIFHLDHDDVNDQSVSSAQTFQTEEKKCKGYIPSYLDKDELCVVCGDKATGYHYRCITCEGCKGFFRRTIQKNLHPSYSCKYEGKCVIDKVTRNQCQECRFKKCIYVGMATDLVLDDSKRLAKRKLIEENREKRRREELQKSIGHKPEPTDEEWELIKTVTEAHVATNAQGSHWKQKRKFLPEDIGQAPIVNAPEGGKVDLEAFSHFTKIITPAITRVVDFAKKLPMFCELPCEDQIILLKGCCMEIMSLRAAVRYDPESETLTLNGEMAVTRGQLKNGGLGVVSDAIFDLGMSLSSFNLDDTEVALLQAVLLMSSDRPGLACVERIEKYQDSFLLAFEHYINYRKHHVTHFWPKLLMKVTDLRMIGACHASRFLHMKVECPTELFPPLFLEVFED
Chain of Retinoic acid receptor RXR-alpha (Homo sapiens) (P19793 whole entry, looked up): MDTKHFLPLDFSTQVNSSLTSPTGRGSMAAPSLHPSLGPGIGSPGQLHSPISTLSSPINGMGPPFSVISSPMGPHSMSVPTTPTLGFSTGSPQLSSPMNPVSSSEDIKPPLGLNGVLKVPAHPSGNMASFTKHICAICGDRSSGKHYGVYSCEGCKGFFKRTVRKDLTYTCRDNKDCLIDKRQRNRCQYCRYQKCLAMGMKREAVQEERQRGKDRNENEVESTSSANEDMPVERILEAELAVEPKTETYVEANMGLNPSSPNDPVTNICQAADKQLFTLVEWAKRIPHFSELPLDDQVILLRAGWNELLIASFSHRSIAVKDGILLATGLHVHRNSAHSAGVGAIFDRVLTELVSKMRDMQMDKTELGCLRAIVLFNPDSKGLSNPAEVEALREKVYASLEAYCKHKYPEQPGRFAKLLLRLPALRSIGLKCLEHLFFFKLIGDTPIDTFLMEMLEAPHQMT
Chain of THRA (gene 7067) (P10827 whole entry, looked up, the tested form may be a part): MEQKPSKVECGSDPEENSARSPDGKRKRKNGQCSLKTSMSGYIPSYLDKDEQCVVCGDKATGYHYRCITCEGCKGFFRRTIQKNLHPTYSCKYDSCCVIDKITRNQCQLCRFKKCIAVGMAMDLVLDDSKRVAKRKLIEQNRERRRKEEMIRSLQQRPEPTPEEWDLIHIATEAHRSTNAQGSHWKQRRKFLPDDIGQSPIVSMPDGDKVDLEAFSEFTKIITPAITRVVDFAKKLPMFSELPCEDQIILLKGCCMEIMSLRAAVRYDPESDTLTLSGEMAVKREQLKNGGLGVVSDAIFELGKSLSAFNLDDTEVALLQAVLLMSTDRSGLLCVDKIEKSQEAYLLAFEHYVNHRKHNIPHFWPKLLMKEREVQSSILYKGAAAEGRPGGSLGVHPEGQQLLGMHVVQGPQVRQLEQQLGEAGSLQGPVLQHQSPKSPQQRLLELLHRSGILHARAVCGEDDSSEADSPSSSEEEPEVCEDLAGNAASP

CC1(C)OC(=O)Nc2ccc(Br)cc21
inactive: [1] | [2] | [3] | [4] | [5] | [6]

CCOC(=O)/C=C/C(=O)OCC
inactive: [7] | [8]

COc1c[nH]ccc1=O
inactive: [9]

Cc1cc(N)no1
inactive: [8]

CS(=O)(=O)OCCOS(C)(=O)=O
inactive: [10] | [11] | [12] | [13] | [14] | [15] | [16] | [17] | [18] | [19] | [20] | [21]

Cc1ccc(O)c([C@H](CCN(C(C)C)C(C)C)c2ccccc2)c1
inactive: [8]

COc1ccc2c(c1)N(C[C@H](C)CN(C)C)c1ccccc1S2
active: [22] 2.79 µM
inactive: [8] | [23] | [24] | [25] | [26] | [27]
